Test results as given in PubChem BioAssay (NCATS).
Where “and” joins values, the source holds several entries; their conditions need not be identical. Equal values may be shown once. Inconclusive results are not listed. Calls of active or inactive are those of the source. The call rests on the fitted dose curve; in most records, active means well fitted inhibition curve with a large enough effect; inconclusive means small, poorly fitted or top-dose-only effect; inactive means flat fitted curve, though single readings scatter.

Test: Primary qHTS for inhibitors of nuclear receptor binding SET domain protein 2 (NSD2) in an isogenic RCH-ACV NSD2 p.E1099K mutant (9B) (AID 1645876); further: nearly all actives have a fitted effect of over 70% in size
Settings: RCH-ACV (leukaemia line) NSD2 E1099K (9B) viability, CellTiter-Glo, 72 h; series mostly up to 44.9 µM; activity change, negative = viability loss: at the top concentration
On the % scale 0 is the no-effect control and ±100 the full control effect; potency means the concentration at half of the fitted maximal effect.

Row | SMILES | activity change, negative = viability loss | Potency | outcome
1 | CCCN1CCCC[C@H]1C(=O)Nc1c(C)cccc1C | -10.7% (inactive) |  | 
2 | COc1ccc(CCN2CCC(Nc3nc4ccccc4n3Cc3ccc(F)cc3)CC2)cc1 |  | 7.5 µM (active) | 
3 | O=C(OCC(O)CO)c1ccccc1Nc1ccnc2cc(Cl)ccc12 (configuration not stated) |  | 16.8 µM (active) | 
4 | CN1C(CCl)Nc2cc(Cl)c(S(N)(=O)=O)cc2S1(=O)=O (configuration not stated) |  | inactive | 
5 | CC(=O)O[C@]1(C(C)=O)CC[C@H]2[C@@H]3C[C@H](C)C4=CC(=O)CC[C@]4(C)[C@H]3CC[C@@]21C |  | 25.8 µM (active) | 
6 | Cc1ccc(O)c2ncccc12 |  | 10.6 µM (active) | 
7 | COC(=O)[C@@H]1CC2=CC(=O)CC[C@]2(C)[C@@]23O[C@@H]2C[C@@]2(C)[C@@H](CC[C@@]24CCC(=O)O4)[C@H]13 |  | inactive | 
8 | CC(C)=CCC1C(=O)N(c2ccccc2)N(c2ccccc2)C1=O |  | 16.8 µM (active) | 
9 | CC(O)C(=O)O (configuration not stated) | 5.86% (inactive) |  | 
10 | CCCCCCCCCCCCCCCC[N+](C)(C)CC |  | 0.335 µM (active) | 
11 | CCN(CC)CCNC(=O)COc1ccc(Cl)cc1 | 5.84% (inactive) |  | 
12 | COc1cc(OC)cc(OC)c1 | 1.4% (inactive) |  | 
13 | COc1cc(C=C2CCC/C(=C\c3ccc(O)c(OC)c3)C2=O)ccc1O |  | 0.237 µM (active) | 
14 | OC[C@H]1O[C@@H](n2cnc3c(=S)nc[nH]c32)[C@H](O)[C@@H]1O |  | 0.473 µM (active) | 
15 | N[C@H](Cc1c[nH]c2ccccc12)C(=O)O | 5.59% (inactive) |  | 
16 | NCCC(O)(P(=O)(O)O)P(=O)(O)O |  |  | inactive
17 | COC(=O)C1=C(C)NC(C)=C(C(=O)O[C@@H]2CCCN(Cc3ccccc3)C2)[C@@H]1c1cccc([N+](=O)[O-])c1 |  | 21.1 µM (active) and 25.8 µM (active) | 
